# The supplement of paper PMC10941209
# Tested on: HFF
# Test: cell viability relative to DMSO control; higher = less cytotoxic
# Settings: 1 µM; 72 h
# Method: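 Single-dose cytotoxicity screen of the MMV Pandemic Response Box at 1 uM on human foreskin fibroblasts (HFF), 72 h at 37 C. Viability measured by MTT (OD 550 nm) and normalised to the DMSO control (% survival).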
row,Structure (SMILES),cell viability [%]
1,CN1c2ccc(Cl)cc2N(c2ccccc2)C(=O)c2cn(Cc3ccc(CN4CCOCC4)cc3)nc21,68.2
2,O=c1oc2ccc(Br)cc2cc1CSc1ncc[nH]1,74.7
3,CCC[C@@H]1C[C@@H](C(=O)N[C@@H]([C@H]2O[C@H](SC)[C@H](O)[C@@H](O)[C@H]2O)[C@H](C)Cl)N(C)C1,66.8
4,CC(C)(C)c1ccc(C(=O)NC(=O)N2CCCc3ccccc32)cc1,63.5
5,Clc1cc2nc(C3CCNCC3)n(Cc3ccc(CNCCc4c[nH]cn4)cc3)c2cc1Cl,65.3
6,O=S(=O)(Nc1cccc2cccnc12)c1ccccc1,64.1
7,COc1cc(NC(=O)CN2C(=O)NC(c3ccccc3)(c3ccccc3)C2=O)cc(OC)c1,61
8,COc1c(F)c(F)cc2c(=O)c(C(=O)O)cn(C3CC3)c12,69.4
9,CC(C)(C)c1cc(CCC(=O)N2CCC2)cc(C(C)(C)C)c1O,72.6
10,C[C@H](Cn1cnc2c(N)ncnc21)OCP(=O)(O)O,58.1
11,O=[N+]([O-])c1cn2c(n1)OC[C@@H](OCc1ccc(OC(F)(F)F)cc1)C2,64.4
12,O=C(NCc1ccccc1Cl)c1cnc2ccccc2n1,71.4
13,CCN(CC)S(=O)(=O)c1ccc(Cl)c(C(=O)Nc2sc3c(c2C#N)CCCC3)c1,60.2
14,COCCn1cnc2c(O)nc(Nc3ccccc3)nc21,61
15,Nc1nc(C(F)(F)F)cc2c1[nH]c(=O)n2Cc1ccccc1,65
16,Nc1nc(F)nc2c1ncn2[C@H]1O[C@@H](CO)[C@H](O)[C@@H]1O,65
17,COc1ccc(CNC(=O)C2CCN([C@H](C)c3cccc4ccccc34)CC2)cc1,62.6
18,c1ccc(Cn2c(-c3ccccn3)nc3ccccc32)cc1,63.2
19,CC(C)/N=c1\cc2n(-c3ccc(Cl)cc3)c3ccccc3nc-2cc1Nc1ccc(Cl)cc1,72.6

row,Structure (SMILES),cell viability [%]
1,O=C(NCCN1CCCCC1)c1cccc(C(F)(F)F)c1,70.6
2,COc1ccc2cc3[n+](cc2c1OCCN(CCn1cncn1)Cc1ccc(F)cc1F)CCc1cc2c(cc1-3)OCO2,61.3
3,CC(C)Cn1c(=O)n(C)c(=O)c2c(-c3cncn3C)n(Cc3cccc4ccccc34)nc21,63.1
4,[N-]=[N+]=N[C@H]1C[C@H](n2ccc(=O)[nH]c2=O)O[C@@H]1CO,69.1
5,CN(C)[C@@H]1C(=O)C(C(N)=O)=C(O)[C@@]2(O)C(=O)C3=C(O)c4c(O)c(NC(=O)CN5CCCC5)cc(F)c4C[C@H]3C[C@@H]12,66
6,FC(F)(F)c1cc(C(F)(F)F)c2ccc3nc(-c4nnco4)cn3c2n1,67.3
7,CCOCc1nc2c(N)nc3ccccc3c2n1CC(C)(C)O,70.5
8,Nc1nc(-c2ccccc2)nc2[nH]nc(Nc3ccc(C(F)(F)F)cc3)c12,64.3
9,Cc1c(OCC(F)(F)F)ccnc1C[S+]([O-])c1nc2ccccc2[nH]1 (configuration not stated),66.4
10,c1cnc(NCc2ccc(CNc3ncccn3)cc2)nc1,67.2
11,CCC(C)n1ncn(-c2ccc(N3CCN(c4ccc(OCC5COC(Cn6cncn6)(c6ccc(Cl)cc6Cl)O5)cc4)CC3)cc2)c1=O (configuration not stated),78.2
12,O=C(O)COc1cccc2c1CC[C@](O)(COC(=O)N(c1ccccc1)c1ccccc1)C2,68.5
13,O=C(O)C(Cc1c[nH]c2ccccc12)N1C(=O)c2ccccc2C1=O (configuration not stated),68.5
14,Clc1cccc(-c2nnc(-c3ccccc3)o2)c1,64.1
15,CCCCSc1nc(N)c2[nH]c(=O)c(=O)n(Cc3ccccc3)c2n1,67.5
16,O=C(Nc1ccc(F)cc1)c1nn(-c2ccccc2)c(=O)cc1Cl,71
17,COc1ccc(C[C@@H](C)[C@@H](C)Cc2ccc(OC)c(OC)c2)cc1OC,65.2
18,Cc1onc(-c2ccccc2)c1-c1ccc(S(N)(=O)=O)cc1,66.8
